# Active and inactive are the calls of the source. Unless noted, no rule for the calls is given here.
# Legend:
# [1] = compound effects on lung adenocarcinoma cell viability – A549, calcein-AM fluorescence, 48 h, basal, profiling panel (AID 1162); settings: higher = more signal; also: test concentration not given here
# [2] = compound effects on differentiated 3T3-L1 adipocyte viability – cell-based, 3T3-L1 adipocytes, calcein-AM fluorescence, 48 h, basal, profiling panel (AID 1163); settings: 3T3-L1 adipocytes viability, higher = more signal; also: test concentration not given here
# [3] = compound effects on hepatocellular carcinoma cell viability – HepG2, calcein-AM fluorescence, 48 h, basal, profiling panel (AID 1164); settings: higher = more signal; also: test concentration not given here
# [4] = compound effects on multiple myeloma cell viability – MM1S, calcein-AM fluorescence, 48 h, basal, profiling panel (AID 1165); settings: higher = more signal;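 also: viability of MM1S multiple myeloma cells under basal unstimulated conditions; test concentration not given here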
# [5] = calcein-AM signal in unstimulated myeloma cells – cell-based, calcein-AM fluorescence, 48 h, PK04 Diversity Set, profiling panel (AID 1166); settings: RPMI8226 myeloma viability, higher = more signal;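 also: cells grown under basal conditions without added stimulus; test concentration not given here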
# [6] = JC-1 mitochondrial signal, unstimulated HepG2 cells – cell-based, JC-1 fluorescence, 24 h, 100 nL compound, profiling panel (AID 1167); settings: HepG2 mitochondrial potential, higher = more signal; also: test concentration not given here
# [7] = JC-1 mitochondrial signal, unstimulated adipocytes – cell-based, JC-1 fluorescence, 3T3-L1 adipocytes, 24 h, 100 nL compound, profiling panel (AID 1168); settings: JC-1 mitochondrial fluorescence, higher = more signal, called active from +8 up or from −8 down; also: test concentration not given here
# [8] = JC-1 mitochondrial signal, unstimulated myeloma cells – cell-based, JC-1 fluorescence, RPMI8226, 24 h, 100 nL compound, profiling panel (AID 1169); settings: JC-1 mitochondrial potential fluorescence, higher = more signal; also: test concentration not given here
# [9] = JC-1 mitochondrial signal, unstimulated MM1S myeloma – cell-based, JC-1 fluorescence, 24 h, 100 nL compound, profiling panel (AID 1170); settings: MM1S mitochondrial potential, higher = more signal; also: test concentration not given here
# [10] = resazurin metabolic signal in A549 cells – cell-based, resazurin fluorescence, 24 h, PK04 Diversity Set, profiling panel (AID 1171); settings: A549 viability, higher = more signal, called active from +8 up or from −8 down; also: test concentration not given here
# [11] = resazurin metabolic signal in HepG2 cells – cell-based, resazurin fluorescence, 24 h, PK04 Diversity Set, profiling panel (AID 1172); settings: HepG2 viability, higher = more signal; also: test concentration not given here
# [12] = budding yeast growth changes without added modifier – OD600, strain BY4716, 24 h, basal condition, primary screen (AID 1173); settings: S. cerevisiae BY4716 growth, OD600, 24 h; higher = more signal, called active from +8 up or from −8 down
# [13] = viability profiling in MM1S myeloma cells – cell-based, resazurin fluorescence, basal, 24 h, PK04 Diversity Set, profiling panel (AID 1174); settings: higher = more signal, called active from +8 up or from −8 down; also: test concentration not given here
# [14] = target: Dihydroorotate dehydrogenase (quinone), mitochondrial (Plasmodium falciparum (isolate 3D7)) (UniProt Q08210); assay: inhibition of P. falciparum DHODH – biochemical, C-terminal His tag, absorbance 600 nm, primary screen (AID 1175); settings: PfDHODH enzyme, DCIP absorbance 600 nm; higher = more signal, called active from +8 up or from −8 down;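 also: recombinant parasite enzyme with a five histidine tag at its C terminus; test concentration not given here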
# [15] = inhibition of PAO1 biofilm formation – strain PAO1, LB-PBS medium, absorbance 600 nm, primary screen (AID 1176); also: test concentration not given here; settings: P. aeruginosa PAO1 growth/biofilm, A600, 12 h; higher = more signal
# [16] = growth modulation of vineyard yeast isolate – strain RM11-1a, OD600, basal, 24 h, primary screen (AID 1177);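 also: cultures grown under basal conditions with no added stressor; test concentration not given here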; settings: S. cerevisiae RM11-1a growth, OD600, 24 h; higher = more signal, called active from +8 up or from −8 down
# [17] = growth of efflux-deficient E. coli DRC39 – strain DRC39, OD650, 24 h, E. coli filamentation inducers, primary screen (AID 1178);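 also: growth measured as culture turbidity by optical density at 650 nm; test concentration not given here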; settings: E. coli DRC39 acrAB, higher = more signal, called active from +8 up or from −8 down
# [18] = growth of efflux-deficient E. coli DRC39 – strain DRC39, OD650, 48 h, E. coli filamentation inducers, primary screen (AID 1179);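 also: screen aims at cell division blockers that make cells filament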; settings: E. coli DRC39 delta-acrAB growth, higher = more signal, called active from +8 up or from −8 down
# [19] = viability profiling in RPMI8226 myeloma cells – cell-based, resazurin fluorescence, basal, 24 h, PK04 Diversity Set, profiling panel (AID 1180); settings: higher = more signal;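 also: RPMI8826 multiple myeloma cell line at 5000 cells per well; test concentration not given here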
# [20] = target: E3 ubiquitin-protein ligase XIAP (Homo sapiens) (UniProt P98170); assay: small molecules binding XIAP protein – biophysical, small-molecule microarray, fluorescence 635 nm, primary screen (AID 1181); settings: higher = more signal;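 also: score merges 667 nm emission and signal to noise over triplicate slides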
# Chain of E3 ubiquitin-protein ligase XIAP (Homo sapiens) (P98170 whole entry, looked up): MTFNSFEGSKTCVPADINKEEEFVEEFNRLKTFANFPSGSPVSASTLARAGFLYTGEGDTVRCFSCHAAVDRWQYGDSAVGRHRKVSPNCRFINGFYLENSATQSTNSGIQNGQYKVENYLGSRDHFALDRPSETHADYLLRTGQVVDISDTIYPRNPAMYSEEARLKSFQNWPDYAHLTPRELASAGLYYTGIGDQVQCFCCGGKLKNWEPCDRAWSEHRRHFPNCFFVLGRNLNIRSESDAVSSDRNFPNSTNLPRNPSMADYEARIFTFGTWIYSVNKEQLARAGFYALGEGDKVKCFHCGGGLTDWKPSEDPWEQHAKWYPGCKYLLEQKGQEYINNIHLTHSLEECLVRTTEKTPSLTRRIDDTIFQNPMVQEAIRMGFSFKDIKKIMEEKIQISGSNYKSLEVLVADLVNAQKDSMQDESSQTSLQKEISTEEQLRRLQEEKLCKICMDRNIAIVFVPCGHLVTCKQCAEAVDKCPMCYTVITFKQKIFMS
# Chain of Dihydroorotate dehydrogenase (quinone), mitochondrial (Plasmodium falciparum (isolate 3D7)) (Q08210 whole entry, looked up): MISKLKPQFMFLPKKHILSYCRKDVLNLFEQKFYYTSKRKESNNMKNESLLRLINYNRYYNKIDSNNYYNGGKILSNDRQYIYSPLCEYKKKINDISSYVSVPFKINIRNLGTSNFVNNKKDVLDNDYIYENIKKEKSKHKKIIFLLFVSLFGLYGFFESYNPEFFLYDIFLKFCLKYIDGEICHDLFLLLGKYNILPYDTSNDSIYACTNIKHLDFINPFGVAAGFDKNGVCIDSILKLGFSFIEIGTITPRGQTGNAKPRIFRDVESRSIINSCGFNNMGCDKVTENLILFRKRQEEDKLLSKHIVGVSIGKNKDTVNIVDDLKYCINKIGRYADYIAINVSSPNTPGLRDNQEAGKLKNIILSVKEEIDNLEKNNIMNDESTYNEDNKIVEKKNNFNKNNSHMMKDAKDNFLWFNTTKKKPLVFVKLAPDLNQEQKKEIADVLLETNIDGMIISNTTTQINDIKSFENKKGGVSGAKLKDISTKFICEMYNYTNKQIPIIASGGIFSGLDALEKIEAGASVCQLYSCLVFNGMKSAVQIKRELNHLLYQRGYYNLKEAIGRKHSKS
SMILES,z-score [1],z-score [2],z-score [3],z-score [4],z-score [5],z-score [6],z-score [7],z-score [8],z-score [9],z-score [10],z-score [11],z-score [12],z-score [13],composite z-score [14],z-score [15],z-score [16],z-score [17],z-score [18],z-score [19],composite z-score [20]
CC(C)N1C(=O)C[C@@](C(=O)NCCCN(C)C)(c2ccc([N+](=O)[O-])cc2)[C@H]1c1ccc(CO)cc1,0.173,0.165,-0.093,-0.367,0.768,-0.459,-1.18 (inactive),0.701,0.169,-0.28 (inactive),0.0314,-0.67 (inactive),-1.21 (inactive),0.352 (inactive),0.745 (inactive),-0.379 (inactive),-0.328 (inactive),-1.02 (inactive),-0.198,-0.267
O=C1OCC=C[C@H]2OC34C=CCN(c5ccc(Cl)cc5)C(=O)[C@H]3N(CCO)C(=O)[C@@H]4[C@@H]12 (stereo not given in full),0.667,0.0916,0.781,0.0654,0.714,-0.365,-0.803 (inactive),0.0649,0.596,-0.27 (inactive),-0.222,0.52 (inactive),0.296 (inactive),0.198 (inactive),-0.401 (inactive),0.568 (inactive),0.973 (inactive),1 (inactive),0.825,-0.22
C=C(/C(=C/C[C@H](OC(=O)c1ccncc1)c1ccc(CO)o1)c1cc(C(=O)OC)ccc1OC)C(C)C,-0.762,-0.0308,-1.15,-1.26,-0.524,-0.133,-1.63 (inactive),-0.324,-0.251,-0.18 (inactive),-0.154,-0.368 (inactive),-0.797 (inactive),-0.913 (inactive),1.38 (inactive),0.112 (inactive),-0.825 (inactive),-0.655 (inactive),-0.9,-0.124
COc1ccc(NC(=O)O[C@H]2[C@H](OC(=O)Nc3ccccc3)[C@H](OC(=O)Nc3ccccc3)[C@@H](OC)O[C@@H]2CO)cc1,-0.985,0.998,-1.29,-2.7,-2.72,-0.186,-0.0233 (inactive),-0.339,-0.261,-1.44 (inactive),-1.05,0.593 (inactive),-1.49 (inactive),1.59 (inactive),0.509 (inactive),0.767 (inactive),0.124 (inactive),0.0606 (inactive),-0.936,-0.0599
C=CCOC(=O)[C@H]1[C@@H]2C(=O)O[C@@H](c3ccccc3)[C@@H](c3ccccc3)N2[C@@H](c2ccc(OCCOC(=O)[C@@H]3C[C@@H]4C(=O)N[C@@H](CCCCN(C)C)C(=O)N4[C@@H]3c3ccc(O)cc3)cc2)[C@]12C(=O)Nc1ccccc12,-0.0988,0.887,0.52,-0.305,-0.0297,-2.38,0.0411 (inactive),-0.473,-0.92,0.23 (inactive),-2.65,-1.48 (inactive),0.0862 (inactive),-1.52 (inactive),1.07 (inactive),0.0694 (inactive),-1.05 (inactive),-0.628 (inactive),0.313,-0.0172
COc1cc(CO)cc(I)c1O[C@H]1C=C(C(=O)NCCO)C[C@@H](NCc2ccc(F)cc2)[C@@H]1O,0.56,0.385,2.22,-2.35,-0.456,0.871,-0.389 (inactive),-0.251,-2.07,-0.183 (inactive),-0.205,-3.76 (inactive),-1.29 (inactive),0.969 (inactive),0.507 (inactive),0.0419 (inactive),0.988 (inactive),0.878 (inactive),-0.512,-0.101
CC1CC/C=C\[C@H]2OC34C=CCN(c5ccc(Cl)cc5)C(=O)[C@H]3N(CCCCCO)C(=O)[C@]4(C)C2C(=O)O1 (stereo not given in full),-0.0287,-0.607,0.843,0.743,-0.381,-0.197,-0.0396 (inactive),-0.909,1.27,-0.194 (inactive),-0.773,0.0314 (inactive),0.421 (inactive),1.22 (inactive),-0.801 (inactive),0.0329 (inactive),-0.113 (inactive),0.227 (inactive),0.0738,0.102
O=C1N(Cc2ccccc2)Cc2ccccc2[C@@H]2OC(c3ccc(OCCCO)cc3)=N[C@]12CCS(=O)(=O)c1ccccc1,0.589,-1.46,0.151,-1.25,-1.08,-0.565,0.676 (inactive),-1.14,-0.156,0.403 (inactive),-0.121,0.691 (inactive),-0.772 (inactive),0.094 (inactive),1.91 (inactive),2.33 (inactive),0.153 (inactive),-0.286 (inactive),-0.849,-0.144
COCCCNC(=O)[C@@]1(Cc2ccccc2N=[N+]=[N-])COC(c2ccc(OCCCO)cc2)=N1,0.552,-0.707,0.815,-0.919,-0.0778,0.796,0.156 (inactive),-0.408,-1.21,0.992 (inactive),0.677,-1.68 (inactive),-0.583 (inactive),0.962 (inactive),-0.76 (inactive),0.483 (inactive),0.349 (inactive),0.746 (inactive),0.895,0.0049

# Reference: PubChem BioAssay
